Measurements as given in PubChem BioAssay.
Values without a mark were called inactive. No rule for the calls is given here.

Each compound was assayed against Pantothenate synthetase (Mycobacterium tuberculosis (strain ATCC 25618 / H37Rv)) (UniProt P9WIL5) (assay: Recombinant Mtb pantothenate synthetase (PanC) inhibitors, coupled enzyme, confirmatory (AID 375;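 also: 0% = full reaction with vehicle and 100% = no enzyme background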)). Settings: coupled enzyme assay; at 10 µM, hits give high values.
Chain of Pantothenate synthetase (Mycobacterium tuberculosis (strain ATCC 25618 / H37Rv)) (P9WIL5 whole entry, looked up): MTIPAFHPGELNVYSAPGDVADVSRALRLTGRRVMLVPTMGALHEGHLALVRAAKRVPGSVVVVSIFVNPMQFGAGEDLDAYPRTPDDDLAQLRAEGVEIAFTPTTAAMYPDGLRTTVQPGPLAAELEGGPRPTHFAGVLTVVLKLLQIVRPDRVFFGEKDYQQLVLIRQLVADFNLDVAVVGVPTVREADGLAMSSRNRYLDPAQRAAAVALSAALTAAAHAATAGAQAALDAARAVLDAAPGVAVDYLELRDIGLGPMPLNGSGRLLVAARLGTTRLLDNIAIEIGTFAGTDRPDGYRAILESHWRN

SMILES | inhibition
Cc1nc2ccccc2c2oc(C(=O)NCCCN3CCCC3=O)cc12 | 7%
CC(=O)Nc1ccc(NC(=O)c2cc(C)nn2-c2ccccc2)cc1 | 2%
CNc1ccc(C(O)(C(F)(F)F)C(F)(F)F)cc1C(O)(C(F)(F)F)C(F)(F)F | 0%
N#C/C(=C(/O)CN1CCOCC1)c1nc2ccccc2s1 | 0%
Cc1occc1C(=O)Nc1cccc2ccccc12 | 0%
O=C(OCc1cc2ccccc2[nH]c1=O)c1ccncc1 | 7%
COc1ccc(Cn2nnnc2C(c2ccncc2)N2CCOCC2)cc1 (centres undefined) | 0%
O=P(O)(O)C(O)C(F)(F)C(F)(F)C(F)(F)C(F)F (centres undefined) | 0%
CC1Cn2c(nnc2-c2ccc(F)cc2)S1 (centres undefined) | 6%
COc1cc(-c2nnc(SCC(=O)c3ccc(C)cc3)o2)cc(OC)c1OC | 0%
CCCCSc1nc2c(cnn2-c2ccc(Cl)cc2)c(=O)[nH]1 | 0%
CCOC(=O)C1=C(c2ccccc2)Nc2nc(C)nn2C1c1cccc(OC)c1OC (centres undefined) | 0%
Cc1nc2nc(SCC(=O)NCc3ccco3)nn2c(C)c1Cc1ccccc1 | 0%
COc1cc2c(cc1OC)CN(C(=O)COc1ccc(C)c(C)c1)CC2 | 1%
CN(C1CCS(=O)(=O)C1)S(=O)(=O)c1cccc2nsnc12 (centres undefined) | 2%
CCOC(=O)c1sc(C)c2c1NC(C)(c1cccs1)NC2=O (centres undefined) | 4%
CC(NC(=O)c1ccc2c(c1)OCO2)C(c1cccs1)N1CCOCC1 (centres undefined) | 9%
CCOC(=O)c1c(NC(=O)c2cccs2)sc(C)c1C | 0%
COc1ccc(Cl)cc1S(=O)(=O)N1CCN(c2ccc(F)cc2)CC1 | 0%
Cn1c(=O)c2c(ncn2CCO)n(C)c1=O | 1%
CCSCCNC(=O)c1cc(-n2cnnc2)ccc1Cl | 0%
CCOC(=O)c1ccc(N=Cc2nc(-c3ccccc3)oc2OC(C)=O)cc1 | 0%
Cn1c(=O)c2[nH]cnc2n(C)c1=O | 1%
O=C(CSc1nc(N2CCCCC2)nc(N2CCCCC2)n1)Nc1nccs1 | 0%
